# Experimental data as given in PubChem BioAssay (NCI).
# The panel holds about 83,000 compounds, 20% with a hit somewhere; the sample as a whole holds those more often.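 Cell lines were cultured in 96-well plates, exposed to a single compound concentration, and assessed for percent growth 48 hours later.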 A number with no mark means an inactive call. Activity calls are given as the source filed them. Rule for the calls: active = growth percent below 10; inactive = the rest.
# System: SR leukemia
# Test: NCI-60 one-dose screen, 48 h (100 = growth as untreated, 0 = no growth, -100 = all killed)
# Conditions: 10 µM unless noted
row,Compound,growth
1,O=c1c2ccccc2c2nccn2c2cc(Cl)ccc12,11%
2,COc1ccc(-c2ccc(O)c(C(=O)/C=C/c3cc(OC)c(OC)c(OC)c3)c2)cc1,56.2%
3,Cn1cnc([N+](=O)[O-])c1Sc1nc(N)nc2nc[nH]c12,10.5%
4,Cc1cc(=O)oc2cc(OCCn3c(C)nn(-c4ccc(Cl)cc4)c3=O)ccc12,21.2%
5,O=C1C=CC(=O)N1c1ccccn1,79.4%
6,CCN(CC)c1ccc(N=C2C=CC(=O)C=C2NC(C)=O)cc1,110%
7,CC1CN(C2CCCCC2)C(=O)NC1=O (stereo not drawn),80.3%
8,COc1ccc2cc(C3=CC(=O)CCC3)ccc2c1,91.8%
9,COc1ccc(Cl)cc1Nc1nc(C(F)(F)F)ccc1C(=O)N/N=C/c1c(Cl)cccc1Cl,22%

# System: RPMI-8226 leukemia
# Test: as above
# Conditions: 10 µM unless noted
row,Compound,growth
1,COc1ccc2c(c1)CC[C@@H]1[C@@H]2CC[C@]2(C)[C@@H](O)C(=O)C[C@@H]12,103%
2,C[C@@H]1CN(c2nc3c(cc2F)c(=O)c(C(=O)O)cn3C(C)(C)C)C[C@H](C)N1,114%
3,NS(=O)(=O)c1ccc(-n2ncc3c(NC4CCCCC4)ncnc32)cc1,91%
4,CCOC(=O)C1=CCC(n2cc(C)c(=O)[nH]c2=O)O1 (stereo not drawn),106%
5,O=CNc1ccc2c(c1)Cc1cc([N+](=O)[O-])ccc1-2,35.6%
6,CC(=O)[C@H]1CC[C@H]2[C@@H]3C[C@H](C)C4=CC(=O)CC[C@]4(C)[C@H]3C(=O)C[C@]12C,97.3%
7,Cc1ccc2nc(SCC(=O)Nc3ccc(-c4nc5ccccc5s4)c(Cl)c3)[nH]c2c1,109%
8,Cc1ccc(C(=O)Cc2ccccc2)c(O)c1,115%
9,ICCC(c1ccccc1)(c1ccccc1)c1ccccc1,20%
10,c1ccc(CN=C(NCc2ccccc2)NCc2ccccc2)cc1,43.5%
11,Oc1ccc(/C=N/Nc2nc3ccccc3s2)c(O)c1,37.4%
12,O=C(CC(C(=O)c1ccccc1)N1CCN(Cc2ccccc2)CC1)c1ccccc1 (stereo not drawn),28.7%
13,CC(NC(N)=S)c1ccccc1 (stereo not drawn),116%
14,C[C@]12CCC(=O)C=C1CC[C@H]1[C@@H]3C[C@@H](O)[C@](O)(C(=O)CO)[C@@]3(C)C[C@H](O)[C@@]12F,67.1%
15,O=C(Nc1ccc2c(c1)C(=O)c1ccccc1-2)c1ccccc1,63.5%
16,COC(=O)C1=CCC(n2cnc3c(N)ncnc32)O1 (stereo not drawn),118%
17,CCN(Cc1cccc(S(=O)(=O)[O-])c1)c1ccc(C(=C2C=CC(=[N+](CC)Cc3cccc(S(=O)(=O)O)c3)C=C2)c2ccccc2S(=O)(=O)O)cc1,100%
18,CC(NC(=O)Oc1cccc2ccccc12)c1ccccc1 (stereo not drawn),109%
19,OC(c1cc(-c2cccc(Cl)c2)nc2ccccc12)C1CCCCN1 (stereo not drawn),-26.8% (active)
20,O=C(Nc1ccccc1OC(=O)c1ccccc1)c1ccccc1,91.7%

row,Compound,growth
1,Cc1ccccc1NC(=O)NC(CC(N)=O)c1ccc2c(c1)nc(-c1cccc(Oc3ccc(C(C)(C)C)cc3)c1)n2CCCN1CCCCC1C (stereo not drawn),-29.2% (active)
2,O=C(C(=O)c1cc(Br)ccc1O)c1cc(Br)ccc1O,16.6%
3,Fc1ccccc1C1c2ccccc2-c2nccn21 (stereo not drawn),80.3%
4,COc1cc(/C=C\C(C)=N\Nc2ccccc2)ccc1O,76.3%
5,COc1cc(/C=N/NC(=O)c2ccc(C(F)(F)F)nc2Nc2ccc(Cl)cc2C)ccc1O,26.8%
6,O=Cc1ccccc1C(=O)O,106%
7,COc1cc(NC(=O)NCc2ccco2)ccc1-c1ccc(NC(=O)NCc2ccco2)cc1OC,65.2%
8,COc1cccc(/C=N/Nc2nc3ccccc3s2)c1OC,74.8%
9,O=C(N/N=C/c1ccc(Cl)cc1Cl)c1ccccc1Nc1cccc(C(F)(F)F)c1,58.4%
10,COc1ccc(NS(=O)(=O)N2CCCCC2)cc1,102%
11,O=c1c2ccccc2c2nccn2c2cc(Cl)ccc12,64.8%
12,COc1ccc(-c2ccc(O)c(C(=O)/C=C/c3cc(OC)c(OC)c(OC)c3)c2)cc1,24.7%
13,Cn1cnc([N+](=O)[O-])c1Sc1nc(N)nc2nc[nH]c12,-19.5% (active)
14,Cc1cc(=O)oc2cc(OCCn3c(C)nn(-c4ccc(Cl)cc4)c3=O)ccc12,31%
15,O=C1C=CC(=O)N1c1ccccn1,113%
16,CCN(CC)c1ccc(N=C2C=CC(=O)C=C2NC(C)=O)cc1,89.8%
17,CC1CN(C2CCCCC2)C(=O)NC1=O (stereo not drawn),111%
18,COc1ccc2cc(C3=CC(=O)CCC3)ccc2c1,92.6%
19,COc1ccc(Cl)cc1Nc1nc(C(F)(F)F)ccc1C(=O)N/N=C/c1c(Cl)cccc1Cl,40.1%
